# Assay outcomes deposited in PubChem BioAssay by several laboratories.
# Most compounds without a hit are left out; they make up all but 4.7% or so of the library.
# SUMO HTRF inh – inhibitors of in vitro SUMOylation cascade, primary screen, biochemical, HTRF, uHTS. inhibition, % at 35 µM. 290,000 compounds, 0.36% hits. HTRF SUMOylation assay, SAE1/SAE2 + UBC9. AID 2006, 2009; in the data active = inhibition above about 50%, passing the limit was not always enough; inconclusive = no clear call, values can overlap the other calls
# PABP FP inh – PABP poly(A) RNA binding inhibitors, primary screen, biochemical, fluorescence polarization, uHTS. Polyadenylate-binding protein 1 (Homo sapiens), P11940. inhibition, % at 35 µM. 290,000 compounds, 1% hits. AID 2014, 2009;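 also: calls also rest on retests at 20 µM and on dose response follow-up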
# MLLE-PAM2 inh – inhibitors of PABP1 MLLE–PAM2 peptide binding, primary screen, biochemical, fluorescence polarization, FITC-PAM2, GST-MLLE. inhibition, % at 20 µM. AID 588489, 2011. 360,000 compounds, 0.36% hits. Polyadenylate-binding protein 1 (Homo sapiens), P11940; in the data active = inhibition above about 35%, passing the limit was not always enough;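 also: plate controls were DMSO wells with GST-MLLE for no effect and wells lacking GST-MLLE protein for full effect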
# ALR H2O2 inh – inhibitors of human ALR sulfhydryl oxidase, primary screen, biochemical, H2O2 detection, HRP-luminol luminescence, single point | FAD-linked sulfhydryl oxidase ALR (Homo sapiens), P55789 | purified ALR, DTT oxidation | inhibition, % (concentration not given with the values) | 290,000 compounds, 3.8% hits;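 active = mean replicate inhibition above about 79%, with every replicate also reaching it, limit read from the data; inconclusive = only one of the two criteria met; inactive = mean below limit and not every replicate reaching it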
# Efflux pump mplx – inhibitors of Candida efflux pumps in yeast, primary screen, S. cerevisiae, Nile Red, multiplex; S. cerevisiae Candida pump triplex; inhibition, % at 10 µM; 330,000 compounds, 0.44% hits; AID 485275, 2010;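 active = plate passing quality check with inhibition over a set limit, or well fluorescence over plate mean plus 4 SD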;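 also: Nile Red retained in pooled yeast measured as flow cytometry median fluorescence; 0% = buffer negative control and 100% = Enniatin B positive control; higher means more Nile Red kept so more efflux inhibition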
# eIF4H inh – human eIF4H binding inhibitors, primary screen, translation initiation inhibitor project, biochemical, uHTS, fluorescence polarization. inhibition, % at 35 µM. eIF4H fluorescence polarization binding assay. Eukaryotic translation initiation factor 4H (Homo sapiens), Q15056. 290,000 compounds, 0.94% hits;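 also: calls also rest on retests at 20 µM and on dose response follow-up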
# Numbers without * were called inactive; ? = inconclusive; / = not tested or not shown; + = active, no number. Unless noted, no rule for the calls is given here.
SMILES,SUMO HTRF inh,PABP FP inh,MLLE-PAM2 inh,ALR H2O2 inh,Efflux pump mplx,eIF4H inh
Cc1ccc(O)c(CNc2nc3ccccc3n2C(C)C)c1,-7,5,-5,98*,0,6
C=CCOc1c(CNc2ccc3[nH]c(=O)[nH]c3c2)cccc1OC,3,0,-1,99*,0,9
CCn1c(NC(=O)c2ccc(F)cc2)c2ccccc2nc1=O,-6,6,10,60,0,6
Cc1noc(C)c1CSCC(=O)OCC(=O)Nc1sccc1C#N,12,74*,0,/,0,58*
CC(=O)c1c(COC(=O)c2cccnc2)nc2ccccc2[n+]1[O-],5,64*,-123,/,0,5
CC1CC(C)(C)NC(=S)N1CCCC(=O)Nc1ccc(Cl)cc1 (configuration not stated),2,85*,-93,2,0,+
O=C(O)c1ccccc1NC(=O)c1ccccc1Nc1ccccc1,12,18,6,98*,0,-1
Cc1ccc(C(=O)c2coc3c2C(=O)C(=O)c2ccccc2-3)cc1,29,2,13,16,0,-6
COc1ccccc1NS(=O)(=O)c1ccc(C)c(C(=O)NCC2(N(C)C)CCCCC2)c1,/,/,12,-2,0,/
CC(C)(C)c1ccc(NC(=O)C2=CC=CN3CCS(=O)(=O)N=C23)cc1,/,/,5,2,0,/
CC(C)(O)C#Cc1ccc(C(=O)NC2CCCCC2)s1,-15,-3,-1,97*,0,1
O=C(OCC(=O)N1CCCc2ccccc21)c1ccccc1OC(F)F,/,/,-8,17,0,/
O=C(N=C1SC2CS(=O)(=O)CC2N1Cc1ccccc1Cl)C1CC1 (configuration not stated),6,-6,-17,-2,0,-13
N#Cc1cnn2cc(-c3ncc(C(F)(F)F)cc3Cl)cnc12,14,4,0,85*,0,-8
CC(=O)OCCCCCCCCCCC[N+]1(C)CCCCC1,0,64*,-129,-3,0,3
CC(C)(c1cc(Br)c(O)c(Br)c1)c1cc(Br)c(O)c(Br)c1,/,/,-6,52,0,/
O=S(=O)(NNc1ccc(F)cc1F)c1cccc(Cl)c1,-9,1,5,98*,0,-2
O=S(=O)(Nc1nc(-c2sccc2Cl)cs1)c1cc(Cl)ccc1Cl,18,16,26,98*,0,11
CC(=NNC(=O)c1cccc(S(=O)(=O)N2CCOCC2)c1)c1ccccc1,/,/,13,0,0,/
CN(C)C(=O)c1cccc(-c2cccc(-c3nc(C(=O)NCc4ccccc4)cc4c3[C@@H](CCO)N(S(=O)C(C)(C)C)C4)c2)c1 (some centres not stated),/,/,-2,/,/,/
O=C(CC(NCCc1ccccc1)C(=O)O)Nc1ccc(O)cc1 (configuration not stated),13,1,/,91*,0,-6
O=[N+]([O-])c1cc([N+](=O)[O-])c2nonc2c1Nc1ccc(O)cc1,/,8,15,99*,0,15
CCn1c(-c2ccc(N)cc2)nc2ccccc21,16,-4,-10,92*,0,-14
CCN(Cc1ccccc1)c1ccccc1,/,/,2,/,/,/
Cc1cc2c(s1)Nc1ccccc1N=C2N1CCN(C)CC1,-3,10,10,94*,0,6
CCOc1ccccc1NC(=O)C(c1ccccc1)N1CCN(C(=O)c2ccco2)CC1 (configuration not stated),/,/,12,-15,0,/
Cc1sc2nc(SCC(=O)NCc3ccco3)[nH]c(=O)c2c1C,-1,7,-3,7,0,-3
c1ccc2c(c1)COc1c3ncccc3nn1-2,/,/,-18,/,/,/
CC(C)(C)NC(=O)CN(C(=O)CNS(=O)(=O)c1ccc(Cl)cc1)c1ccc2c(c1)OCCO2,3,-9,12,-4,0,-8
CC(C)(C)S(=O)N1Cc2cc(=O)n(Cc3ccccc3)c(CCO)c2[C@H]1CCO (some centres not stated),/,/,8,/,/,/
